The record followed here is PubChem BioAssay (NCI).

The panel holds about 83,000 compounds, 20% with a hit somewhere; the sample as a whole holds those more often.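 Step 1: grow cells in 96-well plates. Step 2: add test compound at a single concentration. Step 3: incubate 48 h. Step 4: record percent growth.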 Values without a mark were called inactive. Active and inactive are the calls of the source. The calls were made as follows: active = growth percent below 10; inactive = the rest.

One assay relates to RPMI-8226 leukemia. The experiment in a line: NCI-60 one-dose screen, 48 h (100 = growth as untreated, 0 = no growth, -100 = all killed). Conditions: 10 µM unless noted.
Consider `CCN1C(=O)N(CC)C2C1NN=c1s/c(=C\c3cc4ccccc4[nH]3)c(=O)n12` (stereo not drawn), for which the growth is -32.1% (active).
Turning to `CCN(CC)CCCNCc1cc(-c2ccccc2)nc2cc(Cl)ccc12`, the growth is 3.47% (active).
Turning to `CC[C@H](CC[C@@H](C)[C@H]1CC[C@H]2[C@@H]3CC[C@@H]4CC(=O)/C(=C\c5ccncc5)C[C@]4(C)[C@H]3CC[C@]12C)C(C)C`, the growth was 92.2%.
Same read-out and setting: then `CCN(CC)c1ccc(/C=N\NC(=O)c2cccc(Nc3ccnc(C(F)(F)F)c3)c2)c(O)c1`, with 6.52% (active); and `Cc1cscc(C)c1=S`, with 103%; and `COC(=O)/C=C1/SC(=Nc2cccc(Cl)c2)N(CCc2c[nH]c3ccc(O)cc23)C1=O`, with -23.9% (active).
Regarding `O=C(CCCCCCCCC(=O)N/N=C\c1cc(Cl)ccc1O)N/N=C\c1cc(Cl)ccc1O`, the growth is 31.9%.
Regarding `COc1ccc(/C=C/C(=O)c2cc3c(N)c(C(=O)Nc4ccc(OC)cc4)sc3nc2C)cc1`, the growth was 37.7%.
On the same count and under the same terms, then `CCCCCCOC(=O)CC1=C(C)/C(=C/c2[nH]c(-c3ccc[nH]3)cc2OC)N=C1C`, with -52.3% (active).
On to `Cc1ccc(O)c(NC(=O)c2ccc(CNc3ccnc(C(F)(F)F)c3)cc2)c1`, for which the growth was 15.2%.
With `O=C1/C(=C/c2ccc(Br)cc2)COc2ccc(O)c(O)c21`, the growth is -33.5% (active).
Same read-out and setting: then `O=C(/C=C/C12c3ccccc3C(c3ccccc31)C1C(=O)NC(=O)C12)c1ccc(F)cc1` (stereo not drawn), with -24% (active); and `Cc1ccc(C)c2c1C(O)(C#Cc1ccccc1)c1ccccc1C2(O)C#Cc1ccccc1` (stereo not drawn), with 18.9%; and `C(/C=C/c1ccccc1)=Nc1ccc(CCc2ccc(N=C/C=C/c3ccccc3)cc2)cc1`, with 94.5%.
`O=C(Cn1nnc2ccccc21)Nc1ccc(-c2nc3ccccc3s2)cc1`: the growth was 85.3%.
In the case of `CCCCCCCC/C=C\CCCCCCCCOc1ccc(CC(=O)NCC[N+](C)(C)C)cc1`, the growth is 40.9%.
Still for that read-out and setting: then `COc1cc(/C=C2\CN(S(=O)(=O)c3ccc(C)cc3)C/C(=C\c3cc(CN4CCCCC4)c(O)c(OC)c3)C2=O)cc(CN2CCCCC2)c1O`, with -39.3% (active).
Regarding `Cc1ncc(C(=O)Nc2ccc(CN3CCN(C)CC3)c(C(F)(F)F)c2)cc1C#Cc1cnc(N)c2ccncc12`, the growth is -43.7% (active).
Consider `COc1cc(C2=NN(C(C)=O)C(c3ccc(N(C)C)cc3)C2)cc(OC)c1OC` (stereo not drawn), for which the growth was 99.1%.
As to `COC1=CC(c2ccc[nH]2)=N/C1=C\c1[nH]c(C)c(CC(=O)OCc2ccccc2)c1C`, the growth is -41.1% (active).
As to `CCOC(=O)CSc1nc2sc3c(c2c(=O)n1-c1ccc([N+](=O)[O-])cc1)CCCCC3`, the growth was 91.6%.
As to `CN(C)c1ccc(C(=NO)c2ccc(N(C)C)cc2)cc1`, the growth is 49.5%.
For the compound `Cc1ccc(C(=O)c2ccc(CC(=O)N/N=C/c3ccc(O)cc3O)n2C)cc1`, the growth is 48.4%.
Still for that read-out and setting: then `N#C/C(=C\c1ccc(Br)cc1)c1cc2ccccc2[nH]1`, with 78.9%; and `COc1ccc(-c2cn(-c3ccc(Cl)cc3)c(SCC(=O)c3ccc([N+](=O)[O-])cc3)n2)cc1`, with 97.2%.
Same read-out and setting: then `COc1ccc(Cc2nnc(Nc3nc4ccccc4s3)s2)cc1`, with 107%; and `CCOC(=O)c1ccc2c(c1)c1c(C)c3ccncc3c(C)c1n2C`, with -1.7% (active).
Still for that read-out and setting: then `Cc1nc2sc(C(=O)Nc3cccc(Cl)c3)c(N)c2cc1C(O)c1ccccc1` (stereo not drawn), with 11.3%.
On to `COc1ccc(C2CC(c3ccc(Nc4nc(Nc5ccc(F)cc5)nc(Nc5ccc(F)cc5)n4)cc3)=NN2C(C)=O)cc1` (stereo not drawn), for which the growth is 7.18% (active).
On the same count and under the same terms, then `N#Cc1c(NC(=O)c2cccs2)[n+]([O-])c2ccc(Cl)cc2[n+]1[O-]`, with 104%.
On the same count and under the same terms, then `CC(C)(C)c1cc(C=Nc2cccc(C(F)(F)F)c2)c(O)c(C(C)(C)C)c1`, with 74.5%; and `N=c1sc(Cc2cc(Cl)ccc2Cl)cn1CC(=O)c1ccccc1`, with 70.4%.
Same read-out and setting: then `COc1ccc(Nc2ncc(C(N)=O)c(NCCCNC(=O)C3CCC3)n2)cc1`, with 72.9%; and `Cc1nn(-c2ccccc2)c(/N=C/N(C)C)c1/C=C/C(=O)c1ccc(Cl)cc1`, with 6.91% (active).
In the case of `COc1ccc2cc(-c3ccc(-c4ccc(C(=N)N)s4)s3)ccc2c1`, the growth was -20.9% (active).
In the case of `O=C1c2cccnc2C(=O)c2c1c(C(=O)OCCCN1CCCCC1)c1ccccn21`, the growth is -28.3% (active).
Still for that read-out and setting: then `O[C@@H](c1cc(C(F)(F)F)nc2c(C(F)(F)F)cccc12)[C@H]1CCCCN1`, with 68.9%; and `Cc1[nH]c(/C=C/C(=O)c2ccc(C(F)(F)F)c(F)c2)c(C)c1C(=O)NCC(C)C`, with 95.8%; and `CCCCCCCCn1ccc2cc(NC(=O)Cn3cc(CN4CCCCCC4)nn3)ccc21`, with -9.08% (active).

The test system of another assay is OVCAR-8 ovarian. Described as above. Conditions: 10 µM unless noted.
Take `CCN1C(=O)N(CC)C2C1NN=c1s/c(=C\c3cc4ccccc4[nH]3)c(=O)n12` (stereo not drawn): the growth was -14.2% (active).
As to `CCN(CC)CCCNCc1cc(-c2ccccc2)nc2cc(Cl)ccc12`, the growth was 28.8%.
On to `CC[C@H](CC[C@@H](C)[C@H]1CC[C@H]2[C@@H]3CC[C@@H]4CC(=O)/C(=C\c5ccncc5)C[C@]4(C)[C@H]3CC[C@]12C)C(C)C`, for which the growth was 100%.
Still for that read-out and setting: then `CCN(CC)c1ccc(/C=N\NC(=O)c2cccc(Nc3ccnc(C(F)(F)F)c3)c2)c(O)c1`, with 37.3%.
Regarding `Cc1cscc(C)c1=S`, the growth was 83.3%.
Still for that read-out and setting: then `COC(=O)/C=C1/SC(=Nc2cccc(Cl)c2)N(CCc2c[nH]c3ccc(O)cc23)C1=O`, with -4.55% (active); and `O=C(CCCCCCCCC(=O)N/N=C\c1cc(Cl)ccc1O)N/N=C\c1cc(Cl)ccc1O`, with 25.9%.
The same measure, in the same setting: then `COc1ccc(/C=C/C(=O)c2cc3c(N)c(C(=O)Nc4ccc(OC)cc4)sc3nc2C)cc1`, with 7.03% (active); and `CCCCCCOC(=O)CC1=C(C)/C(=C/c2[nH]c(-c3ccc[nH]3)cc2OC)N=C1C`, with -55.1% (active); and `Cc1ccc(O)c(NC(=O)c2ccc(CNc3ccnc(C(F)(F)F)c3)cc2)c1`, with 69.6%.
Regarding `O=C1/C(=C/c2ccc(Br)cc2)COc2ccc(O)c(O)c21`, the growth is 6.31% (active).
The same measure, in the same setting: then `O=C(/C=C/C12c3ccccc3C(c3ccccc31)C1C(=O)NC(=O)C12)c1ccc(F)cc1` (stereo not drawn), with -64.2% (active); and `Cc1ccc(C)c2c1C(O)(C#Cc1ccccc1)c1ccccc1C2(O)C#Cc1ccccc1` (stereo not drawn), with 59.3%.
The same measure, in the same setting: then `C(/C=C/c1ccccc1)=Nc1ccc(CCc2ccc(N=C/C=C/c3ccccc3)cc2)cc1`, with 83.5%.
Regarding `O=C(Cn1nnc2ccccc21)Nc1ccc(-c2nc3ccccc3s2)cc1`, the growth is 98.5%.
Still for that read-out and setting: then `CCCCCCCC/C=C\CCCCCCCCOc1ccc(CC(=O)NCC[N+](C)(C)C)cc1`, with 54.8%; and `COc1cc(/C=C2\CN(S(=O)(=O)c3ccc(C)cc3)C/C(=C\c3cc(CN4CCCCC4)c(O)c(OC)c3)C2=O)cc(CN2CCCCC2)c1O`, with -66.4% (active).
On to `Cc1ncc(C(=O)Nc2ccc(CN3CCN(C)CC3)c(C(F)(F)F)c2)cc1C#Cc1cnc(N)c2ccncc12`, for which the growth was -35.5% (active).
As to `COc1cc(C2=NN(C(C)=O)C(c3ccc(N(C)C)cc3)C2)cc(OC)c1OC` (stereo not drawn), the growth is 95.3%.
Same read-out and setting: then `COC1=CC(c2ccc[nH]2)=N/C1=C\c1[nH]c(C)c(CC(=O)OCc2ccccc2)c1C`, with 9.46% (active).
Still for that read-out and setting: then `CCOC(=O)CSc1nc2sc3c(c2c(=O)n1-c1ccc([N+](=O)[O-])cc1)CCCCC3`, with 58.4%; and `CN(C)c1ccc(C(=NO)c2ccc(N(C)C)cc2)cc1`, with 39.4%; and `Cc1ccc(C(=O)c2ccc(CC(=O)N/N=C/c3ccc(O)cc3O)n2C)cc1`, with 48.4%.
With `N#C/C(=C\c1ccc(Br)cc1)c1cc2ccccc2[nH]1`, the growth is 96.8%.
With `COc1ccc(-c2cn(-c3ccc(Cl)cc3)c(SCC(=O)c3ccc([N+](=O)[O-])cc3)n2)cc1`, the growth is 51.8%.
Regarding `COc1ccc(Cc2nnc(Nc3nc4ccccc4s3)s2)cc1`, the growth is 103%.
For the compound `CCOC(=O)c1ccc2c(c1)c1c(C)c3ccncc3c(C)c1n2C`, the growth was 3.64% (active).
Same read-out and setting: then `Cc1nc2sc(C(=O)Nc3cccc(Cl)c3)c(N)c2cc1C(O)c1ccccc1` (stereo not drawn), with 19%.
As to `COc1ccc(C2CC(c3ccc(Nc4nc(Nc5ccc(F)cc5)nc(Nc5ccc(F)cc5)n4)cc3)=NN2C(C)=O)cc1` (stereo not drawn), the growth is 90.3%.
The same measure, in the same setting: then `N#Cc1c(NC(=O)c2cccs2)[n+]([O-])c2ccc(Cl)cc2[n+]1[O-]`, with 108%; and `CC(C)(C)c1cc(C=Nc2cccc(C(F)(F)F)c2)c(O)c(C(C)(C)C)c1`, with 88.1%.
The same measure, in the same setting: then `N=c1sc(Cc2cc(Cl)ccc2Cl)cn1CC(=O)c1ccccc1`, with 62.6%; and `COc1ccc(Nc2ncc(C(N)=O)c(NCCCNC(=O)C3CCC3)n2)cc1`, with 62.6%.
As for `Cc1nn(-c2ccccc2)c(/N=C/N(C)C)c1/C=C/C(=O)c1ccc(Cl)cc1`, the growth was 101%.
Still for that read-out and setting: then `COc1ccc2cc(-c3ccc(-c4ccc(C(=N)N)s4)s3)ccc2c1`, with -32.6% (active); and `O=C1c2cccnc2C(=O)c2c1c(C(=O)OCCCN1CCCCC1)c1ccccn21`, with -32% (active).
Still for that read-out and setting: then `O[C@@H](c1cc(C(F)(F)F)nc2c(C(F)(F)F)cccc12)[C@H]1CCCCN1`, with 76.7%; and `Cc1[nH]c(/C=C/C(=O)c2ccc(C(F)(F)F)c(F)c2)c(C)c1C(=O)NCC(C)C`, with 89.4%; and `CCCCCCCCn1ccc2cc(NC(=O)Cn3cc(CN4CCCCCC4)nn3)ccc21`, with 30%.
